# Screening data deposited in PubChem by National Center for Advancing Translational Sciences (NCATS).
# Rows were chosen to be rich in hits. Some 11% of all compounds tested hit in one or more screens of this group.
# Sm TGR block: blocks Schistosoma mansoni thioredoxin glutathione reductase | Potency, µM (series often up to 114 µM), inactives show top-dose activity change, negative = inhibition, actives largely listed as inhibitors | purified TGR, DTNB reduction, TNB absorbance 405 nm | Q962Y6 | 3% of 360,000 active; further: on the % scale 0 is the no-effect control and ±100 the full control effect; nearly all actives have a fitted effect of over 60% in size
#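 First, TGR (20 nM dispensed) and NADPH were mixed with compound. Second, a 15 min room-temperature incubation followed. Third, further NADPH and then DTNB were added to start the reaction. Finally, TNB absorbance was monitored kinetically.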
# Pf growth 48h: inhibits P. falciparum growth in the first generation, 48 h; P. falciparum luciferase growth in erythrocytes, 48 h; 5.9% of 310,000 active; Potency, µM (doses to about 28.7 µM), for inactives: at the highest dose activity change, negative = inhibition, actives largely listed as inhibitors; further: on the % scale 0 is the no-effect control and ±100 the full control effect
#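 Cell-based growth assay: transgenic P. falciparum expressing firefly luciferase, cultured in red cells within RPMI 1640 containing 0.5% w/v Albumax, 24 mM bicarbonate and gentamycin. A drop in luciferase activity indicates inhibition.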
# Pf growth 96h: inhibits malaria parasite growth, 96 h; P. falciparum luciferase reporter growth, 96 h; Potency, µM (doses to about 28.7 µM), without a hit: at the top dose activity change, negative = inhibition, actives largely listed as inhibitors; 6.9% of 320,000 active; further: on the % scale 0 is the no-effect control and ±100 the full control effect
#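 Infected RBCs, 2% Hct / 0.05% parasitemia final; luciferase-reporter P. falciparum; cpd 96 h, 37 C, 5% CO2; luciferase detection reagent; luminescence.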
# AMA1-RON2 inh: inhibitors of Plasmodium falciparum AMA1-RON2 interaction; 0.2% of 360,000 active; AlphaScreen AMA1-biotinylated RON2 peptide binding; Potency, µM (doses to about 58.2 µM), without a hit: top-dose activity change, negative = inhibition, usual class: inhibitors;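 further: 0% = vehicle wells and -100% = peptide control; nearly all actives have a fitted effect of over 45% in size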
#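 AMA1 (3D7) with his tag at 25 nM final met compounds first, then biotinylated RON2 peptide at 25 nM; detection used donor plus acceptor beads, 10 µg/mL apiece, read by AlphaScreen after 30 min at room temperature.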
# NS1 function inh: influenza NS1 inhibition | 0.4% of 270,000 active | AID 2326 | Potency, µM (titrated, usually from 46.1 µM), for inactives: top-dose activity, positive = more growth; calls by dose curve; further: actives are rising curves; nearly all actives have a fitted effect of over 50% in size
#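 Recovery from NS1-induced slow growth read by OD600 in budding yeast switched to galactose assay medium (pH 6.0, -URA) at 1:100 dilution. Compound 23 nl per well; the matching strain lacking NS1 serves as control.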
# * = called active by the depositor; ? = inconclusive; / = not tested or not shown; [ ] = dose if it differs, or a comment. Unless noted, the call rests on the fitted dose curve; in most records, active means well fitted curve in the direction sought with a large enough effect; inconclusive means small, poorly fitted or top-dose-only effect, or another doubt; inactive means no such curve, though single readings can be large; an effect the other way counts as inactive or inconclusive. Potency means the concentration at half of the fitted maximal effect.
SMILES,Sm TGR block,Pf growth 48h,Pf growth 96h,AMA1-RON2 inh,NS1 function inh
COc1ccc(-c2nnc(SCc3c(C)noc3C)n2N)cc1OC,-19%,?,12µM*,0%,-6%
S=c1[nH]cnc2sc(-c3ccccc3)cc12,-6%,28%,22%,48%,/
CCCOc1cc2c(C#N)c(N3CCCC3)nc(N)c2c(N)n1,/,/,/,88%,/
COc1ccc(C(=O)Nc2ccc(S(=O)(=O)N3CCCCC3)cc2)cc1OC,0%,-21%,36%,-5%,-46%
Cc1ccc(-c2nc(S(=O)(=O)c3ccccc3)c(N3CCN(c4ccccc4)CC3)o2)cc1,0%,/,/,/,/
COc1ccc(-n2c(Cc3cccn3C)nnc2SCC(=O)Nc2ccccc2)cc1,?,12µM*,?,-4%,6%
CC(=O)Nc1ccc(NS(=O)(=O)c2ccc3c(c2)oc(=O)n3C)cc1,0%,6%,4%,-1%,-62%
Cc1ccc(C(c2sc3ncnn3c2O)N2CCCCC2)cc1 (stereo unspecified),5%,?,?,10%,?
CC(C)(C)c1ccc(C(=O)NC(=S)Nc2sc3c(c2C#N)CCC3)cc1,-2%,4%,35%,-1%[2.32 µM],6%
COC(=O)C1CCN(C(=O)c2cc3c(=O)n4cccc(C)c4nc3n2Cc2ccccc2)CC1,-15%,5.9µM*,4.1µM*,-9%,2%
CC(C)(C)C1=CC(=O)C(=O)C(C(C)(C)C)=C1,20µM*,-20%,-26%,1%,-19%
Nc1c(Cl)c(Cl)nc(C(=O)OCC(=O)NCc2ccccc2)c1Cl,1%,-22%,-10%,-3%,/
Cc1nn(-c2ccccc2)c(C)c1/C=N/NC(=O)c1cc(C23CC4CC(CC(C4)C2)C3)[nH]n1,-1%,3.3µM*,2.1µM*,20%,0%
CCOc1cccc(OCCCCn2ccnc2)c1,-1%,12µM*,-9%,-11%,-2%
CCc1ccc(-n2nc3ccc(NC(=O)c4cc(Cl)c(OC)c(Cl)c4)cc3n2)cc1,1%,/,/,/,/
COc1ccccc1NC(=O)N1CCC(c2nc3cc(C)c(C)cc3[nH]2)CC1,-9%,?,46%,-16%,-11%
O=c1ccc(-c2ccc(S(=O)(=O)NCC3CCN(Cc4ccccc4F)CC3)s2)n[nH]1,6%,?,2.9µM*,-4%,-5%
COc1ccccc1-c1nc2cc3ccccc3cc2nc1-c1ccccc1OC,-7%,?,12µM*,-10%,4%
CCn1c(/C=C/c2cc(Br)ccc2O)nc2ccccc2c1=O,-7%,0.93µM*,-3%,13%,9%
Cc1ccc(C(=O)COC(=O)c2ccc(O)cc2)cc1,9%,20%,68%,-21%,-3%
O=C(Cn1cccn1)N1CCCC(N2CCN(c3cccc(C(F)(F)F)c3)CC2)C1 (stereo unspecified),6%,?,-1%,-5%,-5%
COc1cccc(/C=N/NC(=S)NCc2ccco2)c1OC,-21%,0%,?,75%,1%
O=C(CN1C(=O)NC2(CCCC2)C1=O)NCc1cccc(Cl)c1,/,/,/,-13%,/
Cn1cc(Br)c(-c2cccc(N3C(=O)CCCC3=O)c2)n1,6%,0%,9%,8%,3%
Cc1onc(-c2ccccc2)c1C(=O)OCC(=O)N(C)c1c(N)n(Cc2ccccc2)c(=O)[nH]c1=O,3%,?,12µM*,-7%,/
SMILES,Sm TGR block,Pf growth 48h,Pf growth 96h,AMA1-RON2 inh,NS1 function inh
COc1c(N2CCN(C(=S)Nc3ccccc3)C(C)C2)c(F)cc2c(=O)c(C(=O)O)cn(C3CC3)c12 (stereo unspecified),-14%,?,-17%,/,8%
O=C(O)C1CSC(c2coc3ccccc3c2=O)N1 (stereo unspecified),2.5µM*,-8%,?,2%,-33%
O=C(CCl)N(c1ccccc1)C1CCCCC1,3.2µM*,10µM*,13µM*,2%,/
COc1ccc(CCC(=O)NCc2nc3cccnc3n2Cc2ccccc2)cc1,-9%,/,/,/,/
Cc1ccc2c(C)c(C(=O)NCC3CCOCC3)oc2c1C,/,/,/,-13%,/
CC[N+](C)(C)CCN(Cc1ccc(Cl)cc1)c1ccccn1,-8%,/,2.6µM*,-2%,5%
